Inhibition data for 62 molecules are collected here from PubChem BioAssay AID540299 (ICCB-Longwood Screening Facility, Harvard Medical School, 2011).

Hit rate of the full screen: of about 100,000 compounds, about 440 (0.44%) were called active. This is one part of a sample in which actives are shown more often than they occur. Cut-off read from the data, not from the text of the source: active = inhibition above about 21% (passing the limit was not always enough); inactive = the rest.

The target in the assay is 1,4-dihydroxy-2-naphthoyl-CoA synthase (Mycobacterium tuberculosis (strain ATCC 25618 / H37Rv)) (UniProt P9WNP5). The assay is described as follows: M. tuberculosis MenB inhibitors, primary screen, biochemical, absorbance (AID 540299). The settings on record: MenB enzyme assay, absorbance read-out; active compounds read high; concentration not given here.
Chain of 1,4-dihydroxy-2-naphthoyl-CoA synthase (Mycobacterium tuberculosis (strain ATCC 25618 / H37Rv)) (P9WNP5 whole entry, looked up): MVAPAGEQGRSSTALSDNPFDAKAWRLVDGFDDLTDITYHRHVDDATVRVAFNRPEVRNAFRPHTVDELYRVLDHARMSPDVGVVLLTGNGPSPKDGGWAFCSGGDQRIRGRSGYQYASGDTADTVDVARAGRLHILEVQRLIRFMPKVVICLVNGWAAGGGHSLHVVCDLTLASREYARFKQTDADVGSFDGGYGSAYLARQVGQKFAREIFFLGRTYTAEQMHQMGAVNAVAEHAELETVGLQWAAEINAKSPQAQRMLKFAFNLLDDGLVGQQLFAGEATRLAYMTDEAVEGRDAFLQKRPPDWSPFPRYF
Usually inhibition stands for the relative decrease from the control value, in per cent. With `Cc1cc(NC(=O)[C@H](C)NC(=O)c2ccco2)ccc1Br`, the inhibition is 0.245% (inactive).

In the case of `S=C(NC1CCCCC1)NN1CCOCC1`, the inhibition was -1.62% (inactive).

Consider `CN(C)c1ccc(/C=N/NC(=O)NC23CC4CC(CC(C4)C2)C3)cc1`, for which the inhibition was -17% (inactive).

Consider `O=C(CCn1c(=O)c2cccn2c2ccc(F)cc21)NC1CCCCC1`, for which the inhibition is -14.7% (inactive).

Consider `CN(C)c1ccc(C=Nc2cc(Br)c3c(c2)OCCO3)cc1`, for which the inhibition was 7.11% (inactive).

Consider `COc1ccc(Cc2nnc3n2N=C(N)CS3)cc1`, for which the inhibition was 8.07% (inactive).

In the case of `COc1cc(C(=O)N2CCC(n3nnc4cc(F)ccc43)CC2)cc(OC)c1OC`, the inhibition was -27.8% (inactive).

For `COC(=O)c1c(NC(=O)CCN2CCOCC2)sc2c1CCCC2`, the inhibition is -12.6% (inactive).

Consider `COc1ccc(C(=O)NNc2nnc(C(C)(C)C)c(=O)n2N)cc1`, for which the inhibition was 1.4% (inactive).

As to `O=C(Nc1ccccc1C(=O)N1CCCC1)Oc1ccccc1`, the inhibition is 3.13% (inactive).

In the case of `O=C1CCC(=O)N1CNc1ccc(-c2ccccc2)cc1`, the inhibition was -8.33% (inactive).

On to `CCN(CC)CCn1c2ccccc2c2nc3cc(C(=O)O)ccc3nc21`, for which the inhibition is -8.07% (inactive).

Turning to `CC(C)c1ccc(-c2noc(C3CCCN(S(C)(=O)=O)C3)n2)cc1` (configuration not stated), the inhibition is 29.2% (active).

Take `O/N=C(/c1ccccc1)c1ccccn1`: the inhibition is 17.8% (inactive).

For the molecule `CN1C(=O)C(S(=O)(=O)c2ccccc2)C2CC1(C)Oc1ccccc12` (configuration not stated), the inhibition was 11.3% (inactive).

As for `CN1C(=O)CS/C1=C\C(=O)c1cccs1`, the inhibition is -16.1% (inactive).

As for `COc1ccc2c(CC(=O)OCC(=O)Nc3c(C)n(C)n(-c4ccccc4)c3=O)coc2c1`, the inhibition is -0.895% (inactive).

On to `Cc1cc(C)nc(SCC(=O)N2CCCC2c2cccs2)n1` (configuration not stated), for which the inhibition was -1.45% (inactive).

`COc1cc(C(=O)Nc2ccc3nc(N4CCN(c5ncccn5)CC4)cc(C)c3c2)cc(OC)c1OC`: the inhibition was 2.12% (inactive).

Take `CCc1ccc(N/N=C(\C#N)C(=O)N2CCN(C)CC2)cc1`: the inhibition was -139% (inactive).

`CCC(=O)Nc1cc(NC(=O)c2ccco2)ccc1C`: the inhibition is 3.59% (inactive).

For the molecule `COc1cccc(-c2noc(NCCN3CCOCC3)n2)c1`, the inhibition is -12.4% (inactive).

For `O=C(NCc1ccco1)OCC(F)(F)F`, the inhibition is 8.37% (inactive).

With `COc1ccc(-c2nc3sc(-c4ccc(OC)cc4)nc3s2)cc1`, the inhibition was 26.2% (active).

On to `Cc1ccc2[nH]c(=O)c(C(c3nnnn3C3CCCC3)N(C)C3CCCCC3)cc2c1` (configuration not stated), for which the inhibition is 3.2% (inactive).

Consider `COc1nc2nonc2nc1OC`, for which the inhibition was 26.7% (inactive).

Take `Cc1ccc(NC(=O)CN2CCc3ccccc32)cc1C`: the inhibition was -19.3% (inactive).

Turning to `COc1ccc(S(=O)(=O)N(C)C)cc1`, the inhibition is -20.5% (inactive).

Consider `CCNS(=O)(=O)c1ccc(-c2cc(C)no2)s1`, for which the inhibition was -3.52% (inactive).

Take `CCN(CC)C(=O)COc1ccc(/C(C)=N/NC(=O)Cc2ccccc2)cc1`: the inhibition is -14.7% (inactive).

Take `CCOC(=O)c1ccc2c(c1)[nH]c(=O)c(=O)n2CC`: the inhibition was 5.07% (inactive).

In the case of `O=C(Cn1cnc2ccccc2c1=O)NCCSCc1ccco1`, the inhibition is -21.3% (inactive).

For `CN(Cc1cccc(Cl)c1Cl)CC(O)COCc1ccccc1` (configuration not stated), the inhibition was -5.12% (inactive).

In the case of `COC(=O)c1ccccc1NC(=O)C1CCN(S(=O)(=O)c2ccc(OC)c(OC)c2)CC1`, the inhibition is -4.4% (inactive).

Take `Cc1cccc(C(=O)Nc2ccc(NC(=O)c3ccco3)cc2)c1`: the inhibition is -25.7% (inactive).

For the molecule `O=CN/N=C/c1cn(-c2cccs2)nc1-c1ccccc1`, the inhibition is -3.73% (inactive).

For `O=C(O)/C(=C/C(=O)c1ccccc1)Nc1ccc(OC(F)(F)F)cc1`, the inhibition was 32.1% (active).

Regarding `O=C(COC(=O)Cn1[nH]c(=O)c2ccccc2c1=O)Nc1ncc(Cl)cc1Cl`, the inhibition is 1.74% (inactive).

With `COc1cc(C)cc(CN2CCN(S(=O)(=O)c3ccccc3C#N)CC2)c1O`, the inhibition was -41.6% (inactive).

As for `Oc1ccc(-c2cccc(-c3ccc(O)cc3)c2)cc1`, the inhibition is -21.5% (inactive).

On to `O=S(=O)(NCCc1ccccc1)c1ccccc1`, for which the inhibition is 10.7% (inactive).

In the case of `Cc1cc(N2CCN(C3CCCCC3)CC2)c2nncn2n1`, the inhibition was 0.645% (inactive).

As to `CC(c1ccccc1)n1cnc2c(oc3ccccc32)c1=O` (configuration not stated), the inhibition is 7.36% (inactive).

On to `CN1C(=O)C(C(=O)O)C2CC1Oc1ccccc12` (configuration not stated), for which the inhibition was 34.4% (active).

On to `Cc1ccc(-c2csc3ncnc(NCCO)c23)cc1`, for which the inhibition was -19.8% (inactive).

Regarding `COc1ccccc1COCC(O)CN1CCC(=O)CC1` (configuration not stated), the inhibition is -22.7% (inactive).

Regarding `CCCC1(C(=O)OC)NC(c2ccco2)C2C(=O)N(C)C(=O)C21` (configuration not stated), the inhibition is 29.6% (active).

On to `CCCc1ccc(OCCNC(C)=O)c(OC)c1`, for which the inhibition is 11.5% (inactive).

Regarding `COc1ccc(C2NNC(=S)S2)cc1` (configuration not stated), the inhibition was 1.67% (inactive).

With `CCCC(CCC)C(=O)Nc1ccc(NC(=O)c2ccco2)cc1`, the inhibition is 34.4% (active).

On to `COc1ccc(OCC(=O)N2CCC(C(N)=O)CC2)cc1`, for which the inhibition was -7.08% (inactive).

As to `COc1ccccc1OCC(O)CN1CCOCC1` (configuration not stated), the inhibition is 34.9% (active).

As for `COCCN=c1scc(-c2ccco2)n1/N=C/c1ccc(OC)cc1`, the inhibition was -60.5% (inactive).

Consider `O=C(Cn1c(=O)oc2ccccc21)N(Cc1ccco1)CC1CCCO1` (configuration not stated), for which the inhibition is 2.87% (inactive).

As to `CCn1nnnc1SCC(=O)c1ccc(C)cc1C`, the inhibition is 33.1% (active).

`COc1ccccc1CNCCN1CCOCC1`: the inhibition is 38.3% (active).

As for `O=C(COC(=O)c1ccc(S(=O)(=O)N2CCOCC2)cc1)Nc1ncc(Cl)cc1Cl`, the inhibition is 3.48% (inactive).

Regarding `CCOC(=O)c1c(NC(=O)c2cc(-n3cnnc3)ccc2Cl)sc2c1CCCC2`, the inhibition is -11.9% (inactive).

On to `CC(Sc1nnnn1C)C(=O)C12CC3CC(CC(C3)C1)C2` (configuration not stated), for which the inhibition was -36% (inactive).

On to `Cc1c(/C=C(\C#N)C(=O)Nc2nccs2)cc(C#N)n1C`, for which the inhibition is 0.38% (inactive).

For `COc1ccc(OCCNS(=O)(=O)Cc2ccccc2)cc1`, the inhibition is -18.2% (inactive).

For the molecule `CC(C)[C@H](NC(N)=O)C(=O)Nc1ccc(Cl)c(Cl)c1`, the inhibition is -13.2% (inactive).
